The full data set covers some 7,900 targets. This sample favours those with a hit. About 0.6% of all pairs of compound and target were hits. A number with no mark means an inactive call.

Chain of UniProt Q9BZD2 (Q9BZD2 whole entry, looked up): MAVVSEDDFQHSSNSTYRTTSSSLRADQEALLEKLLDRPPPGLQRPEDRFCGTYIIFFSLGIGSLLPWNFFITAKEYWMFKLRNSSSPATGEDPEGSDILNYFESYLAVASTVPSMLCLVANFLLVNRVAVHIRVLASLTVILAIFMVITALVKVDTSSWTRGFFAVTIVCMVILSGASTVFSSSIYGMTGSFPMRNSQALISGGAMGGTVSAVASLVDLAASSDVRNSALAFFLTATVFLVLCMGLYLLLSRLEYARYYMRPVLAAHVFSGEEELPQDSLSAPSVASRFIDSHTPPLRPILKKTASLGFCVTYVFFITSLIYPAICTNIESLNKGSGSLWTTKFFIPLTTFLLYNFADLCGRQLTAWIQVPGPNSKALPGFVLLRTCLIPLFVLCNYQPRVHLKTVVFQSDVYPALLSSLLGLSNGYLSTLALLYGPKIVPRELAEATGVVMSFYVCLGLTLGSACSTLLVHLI
Chain of UniProt P51571 (P51571 whole entry, looked up): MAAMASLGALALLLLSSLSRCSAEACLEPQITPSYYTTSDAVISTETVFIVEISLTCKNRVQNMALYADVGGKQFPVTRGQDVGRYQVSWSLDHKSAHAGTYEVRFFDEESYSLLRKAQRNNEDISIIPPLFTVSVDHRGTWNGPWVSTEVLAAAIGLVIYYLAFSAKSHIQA
Chain of UniProt Q8IWA5 (Q8IWA5 whole entry, looked up): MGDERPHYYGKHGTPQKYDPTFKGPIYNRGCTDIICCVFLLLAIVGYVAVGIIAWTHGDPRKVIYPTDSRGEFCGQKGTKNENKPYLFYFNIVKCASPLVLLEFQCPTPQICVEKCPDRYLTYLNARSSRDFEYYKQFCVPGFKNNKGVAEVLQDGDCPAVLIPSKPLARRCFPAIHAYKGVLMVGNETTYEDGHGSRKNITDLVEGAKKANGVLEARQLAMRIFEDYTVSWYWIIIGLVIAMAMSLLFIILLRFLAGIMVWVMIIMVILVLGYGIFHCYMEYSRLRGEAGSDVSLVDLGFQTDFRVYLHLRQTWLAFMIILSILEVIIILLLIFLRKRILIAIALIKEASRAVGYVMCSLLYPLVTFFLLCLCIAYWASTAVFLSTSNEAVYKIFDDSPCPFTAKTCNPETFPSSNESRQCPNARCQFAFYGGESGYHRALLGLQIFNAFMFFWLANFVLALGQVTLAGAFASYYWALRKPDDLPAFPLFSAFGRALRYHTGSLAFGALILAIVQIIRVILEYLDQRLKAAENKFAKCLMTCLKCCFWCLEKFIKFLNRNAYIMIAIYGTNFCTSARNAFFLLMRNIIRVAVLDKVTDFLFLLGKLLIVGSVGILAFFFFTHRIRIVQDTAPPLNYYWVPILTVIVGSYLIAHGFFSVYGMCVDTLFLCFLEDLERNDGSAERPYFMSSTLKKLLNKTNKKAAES
Chain of UniProt O14776 (O14776 whole entry, looked up): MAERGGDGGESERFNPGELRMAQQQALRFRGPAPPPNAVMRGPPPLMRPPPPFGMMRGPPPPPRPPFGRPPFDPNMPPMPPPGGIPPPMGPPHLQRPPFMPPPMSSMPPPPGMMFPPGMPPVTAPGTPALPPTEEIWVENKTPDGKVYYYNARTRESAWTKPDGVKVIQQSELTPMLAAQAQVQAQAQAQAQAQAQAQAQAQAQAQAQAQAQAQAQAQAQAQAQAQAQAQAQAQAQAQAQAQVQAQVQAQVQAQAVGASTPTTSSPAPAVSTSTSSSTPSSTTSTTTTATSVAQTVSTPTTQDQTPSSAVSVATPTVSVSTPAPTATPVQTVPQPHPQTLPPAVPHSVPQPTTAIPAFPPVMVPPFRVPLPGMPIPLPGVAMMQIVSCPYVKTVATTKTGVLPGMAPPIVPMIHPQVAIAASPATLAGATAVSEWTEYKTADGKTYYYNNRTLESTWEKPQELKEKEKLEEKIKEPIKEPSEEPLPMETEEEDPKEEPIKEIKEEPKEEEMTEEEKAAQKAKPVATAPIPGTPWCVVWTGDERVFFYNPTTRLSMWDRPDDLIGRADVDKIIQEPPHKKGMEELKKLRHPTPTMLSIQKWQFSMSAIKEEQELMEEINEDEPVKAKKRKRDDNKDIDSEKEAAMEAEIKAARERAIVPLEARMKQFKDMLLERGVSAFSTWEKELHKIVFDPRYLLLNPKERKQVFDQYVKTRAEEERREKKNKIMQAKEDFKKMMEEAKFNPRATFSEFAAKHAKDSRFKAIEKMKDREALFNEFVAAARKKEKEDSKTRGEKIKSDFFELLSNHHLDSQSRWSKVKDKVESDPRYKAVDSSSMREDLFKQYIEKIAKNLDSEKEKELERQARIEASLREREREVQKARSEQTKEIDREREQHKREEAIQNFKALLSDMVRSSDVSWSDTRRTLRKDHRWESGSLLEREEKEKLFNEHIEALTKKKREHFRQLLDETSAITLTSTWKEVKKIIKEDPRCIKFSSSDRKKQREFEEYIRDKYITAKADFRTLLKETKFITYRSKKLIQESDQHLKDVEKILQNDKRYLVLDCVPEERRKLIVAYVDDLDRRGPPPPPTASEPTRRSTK
Chain of UniProt Q9UKI8 (Q9UKI8 whole entry, looked up): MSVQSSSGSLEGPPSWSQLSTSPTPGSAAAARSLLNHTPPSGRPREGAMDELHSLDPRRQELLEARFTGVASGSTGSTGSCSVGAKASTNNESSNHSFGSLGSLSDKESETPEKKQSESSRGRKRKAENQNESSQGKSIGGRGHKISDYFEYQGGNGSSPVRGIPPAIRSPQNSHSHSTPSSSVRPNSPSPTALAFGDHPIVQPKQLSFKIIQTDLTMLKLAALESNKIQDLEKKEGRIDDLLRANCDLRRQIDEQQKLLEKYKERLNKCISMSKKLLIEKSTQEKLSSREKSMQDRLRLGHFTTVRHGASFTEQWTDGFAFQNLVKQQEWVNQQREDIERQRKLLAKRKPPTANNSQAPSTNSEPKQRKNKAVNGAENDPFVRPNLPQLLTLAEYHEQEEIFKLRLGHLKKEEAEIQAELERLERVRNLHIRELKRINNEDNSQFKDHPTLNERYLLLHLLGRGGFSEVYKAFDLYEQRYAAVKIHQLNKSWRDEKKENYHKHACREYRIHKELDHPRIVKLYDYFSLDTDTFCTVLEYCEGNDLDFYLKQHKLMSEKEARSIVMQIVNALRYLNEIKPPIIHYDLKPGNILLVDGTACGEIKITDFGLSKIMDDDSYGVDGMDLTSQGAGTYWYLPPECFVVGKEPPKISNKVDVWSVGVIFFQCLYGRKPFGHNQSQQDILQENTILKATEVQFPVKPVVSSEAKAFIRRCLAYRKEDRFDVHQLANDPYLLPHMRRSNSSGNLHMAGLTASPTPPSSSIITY
Chain of UniProt Q658P3 (Q658P3 whole entry, looked up): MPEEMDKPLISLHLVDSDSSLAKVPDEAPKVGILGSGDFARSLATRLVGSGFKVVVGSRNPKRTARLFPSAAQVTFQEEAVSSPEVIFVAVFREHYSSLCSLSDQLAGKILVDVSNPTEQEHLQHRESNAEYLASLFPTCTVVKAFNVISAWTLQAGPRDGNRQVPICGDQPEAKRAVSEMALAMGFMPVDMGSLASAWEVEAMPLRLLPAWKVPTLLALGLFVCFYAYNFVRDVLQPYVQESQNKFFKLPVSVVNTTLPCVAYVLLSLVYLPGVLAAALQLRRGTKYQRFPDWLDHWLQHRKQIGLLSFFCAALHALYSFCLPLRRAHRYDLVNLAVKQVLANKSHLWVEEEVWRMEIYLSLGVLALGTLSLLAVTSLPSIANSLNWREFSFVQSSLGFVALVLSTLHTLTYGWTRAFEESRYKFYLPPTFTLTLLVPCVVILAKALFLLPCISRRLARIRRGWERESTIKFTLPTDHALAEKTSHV
Chain of UniProt P40763 (P40763 whole entry, looked up): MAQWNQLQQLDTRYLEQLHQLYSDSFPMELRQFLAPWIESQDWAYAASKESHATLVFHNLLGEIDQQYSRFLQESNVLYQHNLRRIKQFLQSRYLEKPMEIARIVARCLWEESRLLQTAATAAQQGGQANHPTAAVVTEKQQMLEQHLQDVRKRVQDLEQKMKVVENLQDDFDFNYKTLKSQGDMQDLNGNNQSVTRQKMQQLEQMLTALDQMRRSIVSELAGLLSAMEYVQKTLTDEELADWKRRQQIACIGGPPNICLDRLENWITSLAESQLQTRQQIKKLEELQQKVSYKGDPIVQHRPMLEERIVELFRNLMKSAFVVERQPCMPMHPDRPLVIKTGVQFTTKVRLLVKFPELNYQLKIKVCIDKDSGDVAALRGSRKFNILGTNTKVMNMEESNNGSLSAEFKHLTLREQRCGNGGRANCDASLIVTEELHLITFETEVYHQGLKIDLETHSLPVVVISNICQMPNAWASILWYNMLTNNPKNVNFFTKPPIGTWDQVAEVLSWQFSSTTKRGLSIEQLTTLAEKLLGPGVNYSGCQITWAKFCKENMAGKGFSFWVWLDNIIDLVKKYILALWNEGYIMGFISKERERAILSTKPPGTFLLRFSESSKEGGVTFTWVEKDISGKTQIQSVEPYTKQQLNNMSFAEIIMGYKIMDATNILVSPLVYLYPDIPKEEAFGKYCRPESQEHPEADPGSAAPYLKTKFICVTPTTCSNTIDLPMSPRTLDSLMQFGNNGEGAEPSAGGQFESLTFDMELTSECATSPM
Chain of UniProt Q8NEW0 (Q8NEW0 whole entry, looked up): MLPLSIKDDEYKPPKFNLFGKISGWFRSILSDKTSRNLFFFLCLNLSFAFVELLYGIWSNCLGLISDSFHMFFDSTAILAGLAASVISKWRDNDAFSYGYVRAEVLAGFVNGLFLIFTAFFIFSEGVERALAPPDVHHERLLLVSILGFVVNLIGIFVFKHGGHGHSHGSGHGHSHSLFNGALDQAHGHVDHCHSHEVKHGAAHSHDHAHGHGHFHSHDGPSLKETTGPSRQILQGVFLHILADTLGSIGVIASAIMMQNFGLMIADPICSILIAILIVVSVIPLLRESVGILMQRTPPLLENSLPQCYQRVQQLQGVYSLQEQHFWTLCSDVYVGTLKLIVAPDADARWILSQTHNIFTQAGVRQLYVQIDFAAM
Chain of UniProt P62318 (P62318 whole entry, looked up): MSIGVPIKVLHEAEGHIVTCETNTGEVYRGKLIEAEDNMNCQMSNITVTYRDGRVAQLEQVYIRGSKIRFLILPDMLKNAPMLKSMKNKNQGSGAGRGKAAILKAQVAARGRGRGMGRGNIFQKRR

Compound in the experiment: C1=CC2=NC=CN=C2C=C1/C=C/3\C(=O)NC(=O)S3
The experiment is described as follows: log2 fold change, soluble protein after heating vs DMSO (PISA); higher = thermal stabilisation; K562 cells, 10 uM, 30 min; active = over 0.2 and 3.5 SD of the protein, either way, in both replicates (recomputed). A digest of the protocol:
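Soluble protein was defined as the supernatant after 21,000xg for 90 min. It came from K562 cells at 2×10^6 cells/mL given 10 μM compound for 30 min, heated in aliquots for 3 min across 48°C-58°C, pooled, and extracted in PBS with 0.5% NP-40 at 4°C, and was quantified by TMTpro 16plex LC-MS/MS with equalised channel sums. Thermal stability against control samples, from duplicates, is reported as log2 fold change.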
With STAT3 (UniProt P40763), the log2 fold change is 0.031.
With SNX3 (UniProt O60493) the figure was -0.058; with SLC25A42 (UniProt Q86VD7), -0.026; with STRN (UniProt O43815), 0.005.
With SNX11 (UniProt Q9Y5W9) the figure was -0.028.
In the case of STARD3NL (UniProt O95772) it was 0.048; in that of SNX12 isoform 1 (UniProt Q9UMY4), -0.01; in that of SRC isoform 2 (UniProt P12931), 0.022.
As to SLIRP (UniProt Q9GZT3), the log2 fold change was 0.093.
With SPG11 (UniProt Q96JI7) the figure was -0.108; with TMBIM1 (UniProt Q969X1), -0.025.
With TJP2 isoform 7 (UniProt Q9UDY2) the figure was -0.201; with SMAD2 (UniProt Q15796), -0.004; with TERF2IP (UniProt Q9NYB0), 0.049.
STK25 (UniProt O00506): the log2 fold change is 0.041.
With STARD7 (UniProt Q9NQZ5) the figure was 0.009; with TCERG1 (UniProt O14776), -0.022; with SREK1 isoform 2 (UniProt Q8WXA9), -0.084.
In the case of TBC1D23 (UniProt Q9NUY8) it was 0.021.
With TGFBI (UniProt Q15582) the figure was 0.034; with TFRC (UniProt P02786), 0.027; with SSR4 (UniProt P51571), 0.007.
Take THYN1 (UniProt Q9P016): the log2 fold change is 0.006.
In the case of SLC44A2 isoform 2 (UniProt Q8IWA5) it was -0.096; in that of SLC25A36 (UniProt Q96CQ1), 0.102.
In the case of TEX30 (UniProt Q5JUR7) it was 0.025.
With TLK1 (UniProt Q9UKI8) the figure was 0.005; with SRI (UniProt P30626), 0.121.
Regarding SLC35F6 (UniProt Q8N357), the log2 fold change is -0.047.
SPTBN4 (UniProt Q9H254): the log2 fold change is -0.027.
In the case of SNRPD3 (UniProt P62318) it was 0.079; in that of SLC29A3 (UniProt Q9BZD2), 0.098; in that of SLC27A1 (UniProt Q6PCB7), 0.
In the case of SLC30A7 (UniProt Q8NEW0) it was 0.077; in that of SLC7A6OS (UniProt Q96CW6), 0.042; in that of STEAP3 isoform 2 (UniProt Q658P3), 0.02.
In the case of TAX1BP1 (UniProt Q86VP1) it was 0.037.

(Values after the supplement of paper PMC10849652.)
